GPR151 activ: activators of human GPR151, primary screen, cell-based, PathHunter beta-arrestin, luminescence. G-protein coupled receptor 151 (Homo sapiens), Q8TDV0. PathHunter beta-arrestin GPR151 cells. activation, % at 11.2 µM. 1% of 650,000 active. AID 1508602, 2020; in the data active = activation above about 4.9%;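 note: 0% = median of compound wells and 100% = cells with positive control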
Target sequence (Q8TDV0 whole entry, looked up): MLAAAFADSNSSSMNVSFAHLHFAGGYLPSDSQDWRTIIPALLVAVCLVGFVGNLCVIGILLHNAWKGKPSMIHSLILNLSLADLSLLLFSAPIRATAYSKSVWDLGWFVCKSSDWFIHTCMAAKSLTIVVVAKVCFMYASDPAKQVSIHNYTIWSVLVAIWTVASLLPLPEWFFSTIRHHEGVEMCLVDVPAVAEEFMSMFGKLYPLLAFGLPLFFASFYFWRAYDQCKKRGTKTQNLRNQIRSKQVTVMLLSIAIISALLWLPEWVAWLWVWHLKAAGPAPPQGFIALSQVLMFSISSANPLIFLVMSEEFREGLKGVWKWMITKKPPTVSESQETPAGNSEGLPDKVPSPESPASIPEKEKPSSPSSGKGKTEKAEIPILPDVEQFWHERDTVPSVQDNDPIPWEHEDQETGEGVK
FBW7 activator: FBW7 E3 ligase activators, primary screen, biochemical, AlphaScreen, human; F-box/WD repeat-containing protein 7 (Homo sapiens), Q969H0; AlphaScreen FBW7–phospho-cyclin E peptide binding, activator screen; normalized activity (activation), % at 26.1 µM; 0.13% of 650,000 active; AID 1259310, 2017; in the data active = normalized activity above about 1.9%;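 note: purified mutant Fbw7 with reduced substrate affinity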
MITF primary: MITF inhibitors, primary screen, biochemical, AlphaScreen, human; Microphthalmia-associated transcription factor (Homo sapiens), O75030; AlphaScreen MITF homodimerization, bead proximity signal; inhibition, % at 2.6 µM; 0.91% of 650,000 active; AID 1259374, 2018; in the data active = inhibition above about 50%;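 note: 0% = vehicle wells with protein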
TEAD-YAP block: TEAD-YAP interaction inhibition, primary screen, TEAD-YAP interaction inhibitor project, luminescence, HEK-TIYL cells; inhibition, % at 9.12 µM; 1.4% of 640,000 active; TEAD-Gal4/YAP UAS-luciferase luminescence; in the data active = inhibition above about 32%;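 note: 0% = median of test compound wells and 100% = reference inhibitor wells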
Numbers without * were called inactive. This is a sample that favours compounds with a hit; in the whole collection about 3.5% have one here.

SMILES	GPR151 activ	FBW7 activator	MITF primary	TEAD-YAP block
Cc1cc(/C=C2\C(=O)NC(=S)N(c3ccc(F)cc3)C2=O)c(C)n1-c1cccnc1	-2	0	110*	0
CCOc1ccc(C(=O)Nc2ccc(S(=O)(=O)N3CCCCC3c3cccnc3)cc2)cc1 (configuration not stated)	1	0	2	33*
Cc1c(CN2C(=O)c3cccc(N4CCN(C(=O)CC(C)(C)C)CC4)c3C2=O)cnn1C	-1	0	-11	-9
Fc1ccc(-c2n[nH]c(C3CCCN3)n2)cc1 (configuration not stated)	0	1	15	-8
CC(C)(C)P(=NC(=S)NNCCO)(N1CCCCCC1)N1CCCCCC1	2	0	-6	78*
OCCC1CN(Cc2ccccc2C(F)(F)F)CCN1C1CCCC1 (configuration not stated)	2	0	0	2
Oc1cccc(-c2cnn3c(NCc4ccccn4)ccnc23)c1	-1	-1	14	56*
COc1ccc(C(NC(C)=O)c2ccc3cccnc3c2O)cc1 (configuration not stated)	0	-2	48	86*
FC(F)(F)Oc1cccc(-c2nccc(NCc3cccc(C(F)(F)F)c3)n2)c1	0	0	-8	50*
COc1ccccc1NC(=O)CSc1nnc(-c2cccnc2)n1-c1ccccc1C	0	0	12	70*
COc1ccc(OC)c(/C=N/NC(=O)COc2ccc(I)cc2)c1	2	0	-2	-1
CCN(CC)C(=O)c1ccc2nc(NC(=O)c3ccc(N)cc3)sc2c1	-1	0	9	80*
COc1ccc(C2CC(c3ccccc3OC(F)F)Nc3ncnn32)cc1 (configuration not stated)	1	0	-5	4
COc1ccc(CCN2C(=O)CC(C(=O)Nc3cccc(C)c3)SC2=Nc2ccc(F)cc2)cc1OC (configuration not stated)	1	0	8	5
CCN1C(=O)/C(=C/c2cc3c(cc2[N+](=O)[O-])OCO3)C(=O)NC1=S	2	0	74*	3
C=CCN1C(=O)C(=O)c2cc(Br)ccc21	0	0	16	62*
COc1ccc(CCNC(=O)c2c[nH]c3ccc(S(=O)(=O)N4CCc5ccccc54)cc3c2=O)cc1OC	0	0	17	35*
N#C/C(=C\c1ccc(OCC(=O)NCC2CCCO2)cc1)C(=O)NCCc1ccccc1 (configuration not stated)	0	2.0*	8	0
COC(CNc1cc(-c2ccccn2)nc(-c2ccccc2)n1)OC	0	0	-2	22
O=C(NCc1cccnc1)c1ccc(C#Cc2ccccc2)o1	0	0	-2	99*
Cc1cc(/C=C2\SC(=Nc3ccccc3Cl)NC2=O)c(C)n1-c1ccccc1	2	0	-2	48*
Cn1cc(-c2cccc3cnc(Nc4ccc(-n5cnc(N6CCOCC6)n5)cc4)nc23)cn1	0	0	1	2
Fc1ccc(-n2ncc3c(N4CCOCC4)ncnc32)cc1	0	0	-21	77*
N#CCOc1ccc(C2Nc3c(C(=O)O)cccc3C3C4CCC(C4)C23)cc1 (configuration not stated)	1	0	2	5
CCC1(N)C2CC3CC(C2)CC1C3 (configuration not stated)	1	0	4	-9
SMILES	GPR151 activ	FBW7 activator	MITF primary	TEAD-YAP block
Cn1cc(-c2ccc3cnc(Nc4ccccc4)cc3c2)cn1	-1	1	17	36*
COc1cc(SC)ccc1C(=O)N1CCN(c2cccc(Cl)c2)CC1	1	0	11	51*
CCN(CC)C(=O)C1CCCN(c2nc3c(N)ncnc3n2C(C)C)C1 (configuration not stated)	2	0	-9	0
O=C(/C=C/c1ccccc1Cl)Nc1ccc2c(c1)C(=O)NC2=O	0	0	16	2
COc1ccc2sc(C)[n+](CC(=O)O)c2c1	0	0	2	2
O=C(NCCN1CCCCC1CO)c1cccc(OC2CCN(C(=O)C3CC3)CC2)c1 (configuration not stated)	-1	0	22	1
CCOC(=O)CSc1nc2sc3c(c2c(=O)n1-c1ccccc1)CCCCC3	0	0	-6	0
CC(C)N(C(=O)CSc1nc2sc3c(c2c(=O)n1Cc1ccccc1)CCCC3)c1ccccc1	-1	0	-2	-2
